Sampled rows, rich in hits. Any-hit rate of the full collection: about 13%.
USP10 inh: inhibitors of human USP10 deubiquitinase. Ubiquitin carboxyl-terminal hydrolase 10 (Homo sapiens), Q14694. purified USP10, Ub-rhodamine fluorescence, 60 min. inhibition, % at 20 µM. actives 1.1% (n = 47,000). AID 1645856, 2021
USP8 block: inhibitors of human USP8 deubiquitinase | Ubiquitin carboxyl-terminal hydrolase 8 (Homo sapiens), P40818 | purified USP8, Ub-rhodamine cleavage fluorescence, 30 min | inhibition, % at 20 µM | actives 4.2% (n = 47,000) | AID 1645853, 2021
USP30 block: inhibitors of human USP30 deubiquitinase | Ubiquitin carboxyl-terminal hydrolase 30 (Homo sapiens), Q70CQ3 | purified USP30, Ub-rhodamine cleavage fluorescence | inhibition, % at 25 µM | actives 5.3% (n = 47,000)
USP17 block: inhibitors of human USP17 deubiquitinase | Ubiquitin carboxyl-terminal hydrolase 17-like protein 5 (Homo sapiens), A8MUK1 | purified USP17, Ub-rhodamine cleavage fluorescence, 3 h | inhibition, % at 50 µM | actives 6.5% (n = 47,000)
USP7 block: inhibitors of human USP7 deubiquitinase; purified USP7, Ub-rhodamine cleavage fluorescence; inhibition, % at 20 µM; Ubiquitin carboxyl-terminal hydrolase 7 (Homo sapiens), Q93009; actives 0.3% (n = 47,000)
UCHL1 inh: inhibitors of human UCHL1 deubiquitinase; Ubiquitin carboxyl-terminal hydrolase isozyme L1 (Homo sapiens), P09936; purified UCHL1, Ub-rhodamine cleavage fluorescence; inhibition, % at 20 µM; actives 0.2% (n = 47,000); AID 1645859, 2021
Numbers without * were called inactive; . = no result given. Rule as the data show it: active = inhibition above about 30%; inactive = the rest.

SMILES | USP10 inh | USP8 block | USP30 block | USP17 block | USP7 block | UCHL1 inh
O=C(Cc1ccccc1)Nc1nc(-c2ccccc2)ns1 | 3 | 0 | 37* | 3 | -2 | 4
CCOC(=O)c1noc2ncn(CC(=O)NCCc3ccccc3)c(=O)c12 | -8 | -27 | -56 | -16 | -8 | -3
CCN(c1ccc(NC(=O)COC(=O)c2cccnc2Nc2cccc(C(F)(F)F)c2)cc1)C(C)C | 12 | 9 | 24 | 5 | 19 | 7
Cc1ccccc1-c1nc2c3c(C)c(C)n(-c4ccccn4)c3ncn2n1 | -5 | -16 | -167 | -33 | -14 | -19
O=C(NCc1ccc(F)cc1)N1CCc2ccccc2C1 | 0 | 22 | 22 | 17 | -5 | 2
O=C(O)c1ccnc(C2CCCCC2=O)c1 (configuration not stated) | 0 | -18 | -114 | -29 | -11 | -11
CCC(=O)Nc1ccc(-n2cnc(C(=O)NC3CCCC3)c2)nc1 | 4 | 7 | 32* | 10 | 4 | 0
O=[N+]([O-])c1cccc(CNC2CCCc3ccccc32)c1 (configuration not stated) | -1 | -89 | 15 | -7 | -14 | 3
O=C(Nc1ccccc1)c1ccc2noc(-c3ccc(F)cc3)c2c1 | -3 | -59 | -13 | -7 | -3 | -2
CC(C)(C)c1ccc(OCC(=O)Nc2ccc(N3CCCCC3)cc2)cc1 | -3 | 21 | -35 | 3 | 2 | 0
O=C(NCCCN1CCCC1=O)c1cc2cn(C3CC3)cc2s1 | -10 | 66* | -209 | 14 | -16 | -8
CC(C)OCCCn1c(=O)c2ccccc2n2c(CCC(=O)NCc3ccccn3)nnc12 | 1 | 0 | -4 | 1 | 0 | 1
O=C(CCc1nnc2ccc(N3CCCCC3)nn12)NCc1cccnc1 | 2 | 21 | 16 | 10 | 2 | 4
O=C(NCCc1c[nH]c2ccccc12)NCc1ccc(Cl)cc1Cl | 9 | 2 | 32* | 21 | 0 | 8
COc1ccc(CCNS(=O)(=O)c2ccc(F)c(C(=O)Nc3ccc(Cl)cc3C(F)(F)F)c2)cc1OC | 10 | 23 | 61* | 71* | 12 | 9
COc1cc2c(cc1OC)CN(CC(=O)Nc1cc([N+](=O)[O-])ccc1Cl)CC2 | -2 | -120 | -19 | -18 | -6 | 0
O=C(Nc1ccccc1)c1cc(-c2ccncc2)n[nH]1 | 3 | 2 | 24 | -5 | 4 | 3
CCCCN(C)c1ncnc2c1sc1nc(CCC)c3c(c12)CCC3 | -2 | -5 | -13 | -11 | 0 | -1
O=C(COc1ccc(F)cc1)NCC(c1ccco1)N1CCCCC1 (configuration not stated) | 0 | 9 | -18 | -8 | -8 | -2
Cc1ccc(NC(=O)c2c(O)c3cnn(C)c3[nH]c2=O)cc1C | 1 | 85* | -13 | 6 | 4 | 2
CCCOc1ccc(-c2ccc(-c3noc(-c4ccncc4)n3)cc2)cc1 | 1 | 5 | -1 | 5 | 0 | -3
COc1cccc(CNC(=O)N2CCN(S(C)(=O)=O)CC3(CC(=O)N(C)C3)C2)c1 (configuration not stated) | 0 | -36 | 10 | 0 | 4 | 1
O=C(c1cnn2ccccc12)N1CCN(C(=O)C2CC=CCC2)CC1 (configuration not stated) | 1 | -8 | -7 | 0 | -2 | -2
O=S(=O)(c1cccc2cccnc12)N1CCc2nc3ccc(Cl)cc3cc2C1 | -5 | -21 | . | -33 | -7 | -10
Cc1nc2ccccc2nc1COc1ccc(OCC(=O)O)cc1 | 0 | -48 | -312 | -83 | 2 | -1
SMILES | USP10 inh | USP8 block | USP30 block | USP17 block | USP7 block | UCHL1 inh
CCn1c(=O)c(C(=O)Nc2ccc(Br)c(C)c2)nc2ccccc21 | 1 | -21 | 40* | 20 | 4 | 6
COc1ccc2c(c1)c1ncn(CCN3CCCC3)c(=O)c1n2C | -4 | -1 | -28 | -20 | -6 | -3
O=S(=O)(NCc1csc2ccc(Cl)cc12)c1cccc2cccnc12 | 3 | 38* | 29 | 6 | 7 | 0
COc1ccc(S(=O)(=O)NCc2nnnn2-c2ccc(C)cc2)cc1C | 3 | 25 | 19 | 9 | 2 | 1
COc1ccc(Sc2nnc(C)c3nnn(Cc4ccc(F)cc4)c23)cc1 | 8 | -107 | 28 | 32* | 4 | 5
Cc1sc(NC(=O)c2ccc(S(=O)(=O)N(C)Cc3ccccc3)cc2)c(C(N)=O)c1C | 29 | 31* | -46 | -15 | 5 | -2
CCOc1cc(N2CCOCC2)c(OCC)cc1NC(=O)c1cc(-c2ccncc2)nc2ccccc12 | -6 | 70* | -9 | 66* | 6 | 3
COc1cccc(NC(=O)N2Cc3c(CN4CCCCC4)nn(C)c3C2)c1 | 2 | -17 | 6 | -3 | 1 | -1
COc1cc(NC(=O)CSc2ncnc3scc(-c4ccccc4)c23)c(C(=O)O)cc1OC | 30* | -47 | -147 | -19 | 5 | 2
Oc1ccc(-c2nc3c4cnn(-c5ccc(Cl)cc5)c4ncn3n2)cc1 | -1 | -7 | . | 32* | 1 | -2
O=C(Cn1c(=O)c2c(ncn2C2CCCC2)n(Cc2ccccc2)c1=O)NCc1ccccc1Cl | 0 | 14 | -57 | 11 | -16 | -1
Cc1cc(N2CCC(NC(=O)NCc3ccc(F)cc3)C2=O)ccc1F (configuration not stated) | 5 | 1 | 12 | 70* | 3 | 0
CCC(=O)Nc1ccc(-c2nc(Cn3cc(C)cn3)c(C)o2)cc1 | 1 | -4 | -29 | -7 | -1 | 1
O=S(=O)(c1ccccc1Cl)N1CCN(c2ccc3nnc(-c4ccco4)n3n2)CC1 | 39* | 50* | 38* | 72* | 34* | 40*
Cc1ccc2c(c1C)NC(=O)[C@]21N2CCC[C@H]2[C@@H](C(=O)c2cc3ccccc3o2)[C@]12C(=O)Nc1ccccc12 | -7 | 21 | -18 | 44* | 0 | 0
O=C(C1CCC(=O)N1S(=O)(=O)c1ccccc1)N1CCN(c2ccc(F)cc2)CC1 (configuration not stated) | 0 | -34 | -7 | -17 | -9 | -2

Compound activity from PubChem.
